This is an account of results in PubChem BioAssay AID1626 (SRMLSC, 2009).

About 2,000 (0.91%) of roughly 220,000 compounds were called active. Another 2% or so got no clear call; they are omitted. A selection follows. Measured potencies and affinities stand elsewhere. A number with no mark means an inactive call. Cut-off read from the data, not from the text of the source: inconclusive = inhibition above about 80% without an active follow-up result; inactive = below that; test concentration not stated here.

The test in a line: M. tuberculosis H37Rv growth inhibitors, H37Rv strain (AID 1626).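 Note: bacteria incubated seven days before Alamar blue readout; 0% = bacteria only wells and 100% = bacteria with antibiotic wells.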 The following applies: stronger effect = higher value, concentration not given here.
The term inhibition denotes the relative decrease from the control value, in per cent. On to `CS(=O)(=O)Nc1ccccc1NS(C)(=O)=O`, for which the inhibition was 2.07%. To `Cc1nnc(SCC(=O)NCc2ccc(Cl)cc2)[nH]c1=O` belongs -5.88%; to `CC(=O)c1cccc(NC(=O)CC2S/C(=N/N=C/c3ccccc3)NC2=O)c1` (stereo not drawn), 5.53%. The result for `O=C(CC(=O)c1ccccc1O)c1ccc(F)cc1` reads -0.45%. In the case of `Cc1ccc(C(=O)CC(=O)c2cccc(F)c2)c(O)c1`, the inhibition was 21%. Turning to `N=C1C(c2ccccc2)=C(O)CN1c1cccc(S(=O)(=O)Nc2cccc(C(F)(F)F)c2)c1`, the inhibition is 71.6%. The result for `CCc1ccc(NC(=O)C(C)OC(=O)C2CCC(=O)N2)cc1` (stereo not drawn) reads -4.48%; that for `Cc1ccccc1NC(=S)NCCc1ccccn1`, 1.47%; that for `Cc1cc(C)cc(N(CC(=O)NCC2CCCO2)C(=O)CN2C(=O)COc3ccccc32)c1` (stereo not drawn), -1.08%.

As to `COc1ccc(OCCOc2ccc(C)nc2[N+](=O)[O-])cc1`, the inhibition is 9.48%.

`CCC(CO)NCC#Cc1ccccc1` (stereo not drawn): the inhibition was -0.71%. Regarding `CCC(CO)NCc1ccc(Br)cc1` (stereo not drawn), the inhibition is 2.11%.

Regarding `CCN1CCN(C(c2cc3cccc(C)c3[nH]c2=O)c2nnnn2Cc2ccccc2)CC1` (stereo not drawn), the inhibition was -2.17%. `O=[N+]([O-])C(=C1Nc2ccccc2N1)C(Cl)=C(Cl)Cl`: the inhibition is 0.64%. The result for `Cc1ccc([N+](=O)[O-])c2cccnc12` reads -9.13%; that for `O=[N+]([O-])c1cc(F)c2cccnc2c1O`, -0.05%; that for `Clc1cc2cccnc2c2ccccc12`, -3.53%. As to `COC(=O)c1ccc(COc2cc([N+](=O)[O-])cc3cccnc23)cc1`, the inhibition is -7.07%.

For `O=[N+]([O-])c1ccc(O)c2ncccc12`, the inhibition was 79%. On to `O=[N+]([O-])c1cc(Cl)c2cccnc2c1O`, for which the inhibition is 3.31%. To `Oc1c(I)cc(I)c2cccnc12` belongs 76.2%; to `CCOC(=O)COc1cc([N+](=O)[O-])cc2cccnc12`, 3.26%. On to `CCOc1ccccc1CN1C(=O)c2ccccc2C1C(=O)NCC1CCCO1` (stereo not drawn), for which the inhibition is 1.98%. Take `Cc1cc(C)n2c(Br)c(CN3CC4CC(C3)c3cccc(=O)n3C4)nc2n1` (stereo not drawn): the inhibition was 9.25%.

On to `Brc1ccccc1-c1cnco1`, for which the inhibition is -1.43%.

Regarding `Cc1cccc(OCC(=O)N2CCN(C(=O)c3ccco3)CC2)c1`, the inhibition is -15.9%. For the compound `COc1ccc(-n2c(C)nc3c(cnn3-c3ccc(C)c(C)c3)c2=O)cc1`, the inhibition was 17.5%. Consider `O=c1cc(CSc2n[nH]c(-c3ccncc3)n2)nc2sccn12`, for which the inhibition was 1.39%. To `OCCN1CCN(Cc2cc(Cl)c3cccnc3c2O)CC1` belongs -5.12%. As to `CN(C)C(=O)Oc1c(Cl)cc(Cl)c2cccnc12`, the inhibition was 1.37%.

In the case of `CCN(CC)C(=O)Oc1c(Cl)cc(Cl)c2cccnc12`, the inhibition is 4.99%.

With `Oc1ccc(CN2CCc3ccccc3C2)c2cccnc12`, the inhibition is 1.81%.

As to `CCOC(=O)CN1C(=O)S/C(=C/c2cc(C)n(C)c2C)C1=O`, the inhibition was 8.52%.

For `CC(NCCN(C)C)C(=O)C12CC3CC(CC(C3)C1)C2` (stereo not drawn), the inhibition is 6.21%. To `Cc1ccc(NCCC#N)cc1C` belongs -1.15%; to `CCn1c(SCC(=O)NCc2ccccc2)nnc1-c1ccccc1O`, -6.19%.

In the case of `CCOc1cc(/C=N/NC(=O)CSc2nncn2C)ccc1OCc1ccccc1`, the inhibition is -1.69%. Take `CCOC(=O)c1[nH]ncc1CN1CCC(Cc2cccc(OC)c2)(C(=O)OCC)CC1`: the inhibition was -9.77%. `O=C(OCC(=O)N1CCCc2ccccc21)c1cncc(Br)c1`: the inhibition is -11.1%. `Cn1c(O)c(C(c2ccncc2)c2c(O)n(C)c(=S)n(C)c2=O)c(=O)n(C)c1=S`: the inhibition was -3.3%. Turning to `OCc1cn(-c2ccccc2)nc1-c1ccc(-c2nn(-c3ccccc3)cc2CO)cc1`, the inhibition is -1.67%. In the case of `COc1ccc(-c2nn(-c3ccccc3)cc2CO)cc1`, the inhibition was 5.02%. For the compound `O=C(O)Cc1cn(-c2ccccc2)nc1-c1ccccc1`, the inhibition was 3.9%. In the case of `Cc1ccc(-c2nn(-c3ccccc3)cc2CSC(=N)N)cc1`, the inhibition was 50.3%. Regarding `Cc1cc(C)c(NC(N)=S)c(C)c1`, the inhibition is 5.56%. Take `O=C(Nc1ccc2c(c1)Cc1ccccc1-2)c1cc2ccccc2o1`: the inhibition is 34.9%. Consider `CCOC(=O)/C(C(C)=O)=C1/OC(=O)c2ccccc21`, for which the inhibition is 2.35%. The result for `COc1ccc(N2CCN(S(=O)(=O)c3ccc(OC)cc3)CC2)cc1` reads 6.85%; that for `O=C(Nc1ccc(F)cc1F)C1(c2cccs2)CCOCC1`, 4.02%. Turning to `Cc1ccc(NC(=O)CCSCCC(=O)Nc2ccc(C)c(C)c2)cc1C`, the inhibition is 7.02%. Take `COC(=O)CCC(=O)Nc1ccc(OC)cc1`: the inhibition was 1.4%.

As to `O=C(CCC1COc2ccccc2O1)Nc1cccnc1` (stereo not drawn), the inhibition is -8.19%.

On to `Cc1cc(C)nc(NS(=O)(=O)c2ccc(NC(=O)CCC3COc4ccccc4O3)cc2)n1` (stereo not drawn), for which the inhibition is 0.51%. As to `CCc1ccc(CCC(=O)Nc2ccc(C)cc2C)o1`, the inhibition was 12.7%. Consider `CCOC(=O)c1c(NC(=O)CCc2ccc(CC)o2)sc(C)c1C`, for which the inhibition was -6.75%. With `CCc1ccc(CCC(=O)Nc2ccc(C(C)=O)cc2)o1`, the inhibition was 7.37%. For `CCc1ccc(CCC(=O)Nc2ccc(S(N)(=O)=O)cc2)o1`, the inhibition was 1.79%. Take `O=[N+]([O-])c1ccc(C2CCCC/C2=N/OCc2ccccc2F)c([N+](=O)[O-])c1` (stereo not drawn): the inhibition was 0.93%.

For the compound `CC1CC(=O)c2cnc(Nc3cccc(C(F)(F)F)c3)nc2C1` (stereo not drawn), the inhibition is 2.97%. To `O=C(Cn1nc(-c2ccccc2)c2ccccc2c1=O)NCC1CCCO1` (stereo not drawn) belongs 8.76%; to `Cc1ccc(-n2c(C)cc3c2CCCC3=O)cc1`, -0.32%.

On to `COC(=O)c1ccc(C(C(=O)NC2CCCCC2)N(C(=O)Cc2cccs2)C2CC2)cc1` (stereo not drawn), for which the inhibition is -2.62%.

With `COc1ccc(CCNC(=O)C2CCN(c3ccc(N4CCOCC4)nn3)CC2)c(OC)c1`, the inhibition was 6.05%.

On to `COc1ccc(-c2nc3ncccn3c2Br)cc1`, for which the inhibition was -1.31%.

For `c1cnc2nc(-c3ccc4c(c3)OCO4)cn2c1`, the inhibition was -8.76%. Consider `CC(NC(=O)COC(=O)Cc1ccsc1)c1ccccc1` (stereo not drawn), for which the inhibition was -0.56%. `O=C(NCc1ccccc1)N(Cc1cc2cc3c(cc2[nH]c1=O)OCCO3)CC1CCCO1` (stereo not drawn): the inhibition is -1.33%. To `CC1CCN(Cc2c(C#N)c3ccccc3n2C)CC1` belongs -4.52%; to `Cc1nc(Nc2c(Cl)cccc2Cl)sc1C(=O)Nc1ccccc1`, 10.3%. For `Cc1nc(Nc2ccccc2)sc1C(=O)Nc1ccccc1`, the inhibition was 21.1%. To `O=C(OCC(=O)c1ccc[nH]1)c1ccc(S(=O)(=O)N2CCCCC2)cc1` belongs -10.2%; to `S=c1[nH]nc(COc2ccccc2)n1/N=C/C=C/c1ccccc1`, 12.1%; to `CCN(CC)C(=O)N1CCN(S(=O)(=O)c2ccc(C)cc2)CC1`, -9.01%. As to `O=C(COc1ccccc1)Nn1c(-c2ccccc2)nc2ccccc2c1=O`, the inhibition was -3.31%. Regarding `O=C(N/N=C/c1ccncc1)c1ccc(NS(=O)(=O)c2cccs2)cc1`, the inhibition was -0.88%. The result for `COc1ccc(N2CCN(c3cnc4ccccc4n3)CC2)cc1` reads -9.34%.

For the compound `c1ccc(N2CCN(c3cnc4ccccc4n3)CC2)cc1`, the inhibition was 5.67%.

For the compound `CC(C)C(NS(=O)(=O)c1cccc2nsnc12)C(=O)NCCC1=CCCCC1` (stereo not drawn), the inhibition is -3.27%. To `Cc1cc(O)c(C(C[N+](=O)[O-])c2ccc(Cl)cc2Cl)c(=O)o1` (stereo not drawn) belongs 2.19%; to `O=c1[nH][nH]c(-c2ccccc2O)c1C(C[N+](=O)[O-])c1ccccc1` (stereo not drawn), 6.94%. Take `Cc1[nH]n(-c2ccccc2)c(=O)c1C(C[N+](=O)[O-])c1ccccc1Cl` (stereo not drawn): the inhibition was 3.54%. The result for `Cc1ccc(C(C[N+](=O)[O-])c2c(-c3ccccc3O)[nH][nH]c2=O)cc1` (stereo not drawn) reads 4.79%; that for `Cc1[nH]c2ccccc2c1C(C[N+](=O)[O-])c1cccc(O)c1` (stereo not drawn), 6.89%; that for `Cc1cc(O)c(C(C[N+](=O)[O-])c2ccc(Cl)cc2)c(=O)o1` (stereo not drawn), 6.11%.

With `O=C(Nc1ccccc1)c1ccc(NCc2cccnc2)c(S(=O)(=O)N2CCOCC2)c1`, the inhibition is 1.54%.

Take `COc1cc(-c2nc3n(n2)C(c2ccncc2)C(C(N)=O)=C(C)N3)cc(OC)c1OC` (stereo not drawn): the inhibition was -5.67%. `COc1cccc(C2=CC(c3cccc(OC)c3OC)n3nnnc3N2)c1` (stereo not drawn): the inhibition is -6.61%.

Regarding `O=C(COC(=O)c1cc(S(=O)(=O)N2CCCC2)ccc1O)Nc1ccc(S(=O)(=O)N2CCOCC2)cc1`, the inhibition was 1.29%. With `CN1CCC(N(C)C(=O)c2cc(=O)c3ccccc3o2)CC1`, the inhibition was 18.1%. To `CCOC(=O)c1sc2nc(CSc3ccccc3)nc(NCCN(C)C)c2c1C` belongs -5.4%. In the case of `Cc1sc2nc(CSc3ccccc3)nc(N3CCN(C)CC3)c2c1C`, the inhibition was 0.24%. Take `CCC(C)NC(=O)c1c(N)n(/N=C/c2cccnc2)c2nc3ccccc3nc12` (stereo not drawn): the inhibition was 7.17%.

Regarding `CC(C)CNC(=O)c1c(N)n(/N=C/c2ccccn2)c2nc3ccccc3nc12`, the inhibition is -5.94%. Consider `Cc1ccc(CSCc2ccc(C(=O)NCC3CCCO3)o2)cc1` (stereo not drawn), for which the inhibition is 6.03%.

Turning to `CCOC(=O)c1ccc(NC(=S)N2CCN(c3ccc(N4CCOCC4)nn3)CC2)cc1`, the inhibition was 4.49%. Regarding `CC(C)C(NC(=O)c1ccccc1)C(=O)NC1=NCCS1` (stereo not drawn), the inhibition is -2.59%.

Consider `O=C(Nc1nc2ccccc2s1)c1cc(-c2ccccc2)nn1-c1ccccc1`, for which the inhibition was -3.23%. In the case of `CCc1nnc(NC(=O)c2cc(-c3ccccc3)nn2-c2ccccc2)s1`, the inhibition was 19.3%.
